Assay [1] is described as follows: qHTS assay to identify small molecule agonists of the androgen receptor (AR) signaling pathway in the presence of an antagonist - cell viability counter screen (AID 1259379). Also: nearly all actives have a fitted effect of over 25% in size. The gist of the method:
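MDA-kb2 cells (MMTV-luciferase, AR/GR), 3,000/well, 5 h attachment, then 3.0 µM nilutamide (final) and compounds at 15 concentrations. Viability by CellTiter-Fluor fluorescence after 16 h at 37 °C, 0% CO2, in the reporter wells.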
On the technique in general: Quantitative high-throughput screening tests each substance at several concentrations.

Assay [2] is described as follows: qHTS assay to identify small molecule agonists of the estrogen receptor beta (ER-beta) signaling pathway - cell viability counter screen (AID 1259380). Also: nearly all actives have a fitted effect of over 30% in size. The gist of the method: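 ER-beta-UAS-bla HEK293T cells in medium with 2% charcoal-stripped FBS, pre-incubated 6 hr, then treated 16 hr at 37C. Cytotoxicity read in the same wells by CellTiter-Glo luminescence after 30 min at room temperature.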

The nature of assay [3]: qHTS assay to identify small molecule antagonists of the estrogen receptor beta (ER-beta) signaling pathway - cell viability counter screen (AID 1259382). Also: nearly all actives have a fitted effect of over 55% in size. The gist of the method:
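ER-beta-UAS-bla HEK293T cells in 2% charcoal-stripped FBS medium, treated with compound plus 1 nM 17-beta-estradiol for 16 h at 37C. Viability read by CellTiter-Glo luminescence after 30 min at room temperature in the same wells.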

The target of assay [4] is Estrogen receptor (Homo sapiens) (UniProt P03372). Description: qHTS assay to identify small molecule agonists of the estrogen receptor alpha (ER-alpha) signaling pathway in the presence of an antagonist (AID 1259383; calls by dose curve; also: nearly all actives have a fitted effect of over 15% in size). The essentials:
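VM7Luc4E2 cells express endogenous full-length ER-alpha with an ERE-luciferase reporter and were hormone-deprived for 5 days. Compounds at 15 concentrations were added with 10.0nM ICI-182,780 for 22hr at 37C. Luminescence was read with ONE-Glo.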

Assay [5] can be described thus: qHTS assay to identify small molecule agonists of the estrogen receptor alpha (ER-alpha) signaling pathway in the presence of an antagonist - cell viability counter screen (AID 1259386).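 Also: cells exposed to compounds for 22 h at 37 °C before the viability read; nearly all actives have a fitted effect of over 30% in size.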 The gist of the method:
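Cell viability in VM7Luc4E2 cells (endogenous full-length ER-alpha) measured by CellTiter-Fluor fluorescence in the same wells as the luciferase screen. Cells pre-cultured 5 days in charcoal-stripped serum, then treated 22 h with compounds at 15 concentrations plus 10.0nM ICI-182,780.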

Assay [6] is described as follows: qHTS assay to identify small molecule agonists or antagonists of the thyroid stimulating hormone receptor (TSHR) signaling pathway - wild type cell line counter screen (AID 1259384; calls by dose curve). The gist of the method:
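Counter screen in untransfected Hek293: compounds (15-point titration, triplicate) plus phosphodiesterase inhibitor Ro20-1724 added after 18 h plating; 30 min RT. Intracellular cAMP via competitive d2/cryptate immunoassay, 1 h incubation.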

In assay [7] the target is Thyrotropin receptor (Homo sapiens) (UniProt P16473). Description: qHTS assay to identify small molecule antagonists of the thyroid stimulating hormone receptor (TSHR) signaling pathway (AID 1259385; calls by dose curve; also: nearly all actives have a fitted effect of over 20% in size). The essentials:
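Antagonist mode: compound-treated TSHR-expressing HEK293 cells were stimulated with 1.5 ng/mL TSH (final) in presence of Ro20-1724 for 30 min at RT. HTRF cAMP detection after 1 h; each compound tested at 15 concentrations, triplicate.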

Values joined by “and” are separate entries in the source; they are usually repeats but may differ in a detail not shown here. Identical values can stand only once. Records with an inconclusive call do not appear. Some structures have more than one record in an assay (separate samples or runs), and their calls can disagree. Active and inactive are the calls of the source. Unless noted, calls follow the shape of the dose curve; as a rule, active = well fitted curve in the direction sought with a large enough effect in the repeat runs; inconclusive = weak or mixed curves; inactive = no such curve, though single readings can be large; an effect the other way counts as inactive or inconclusive.
% is scaled to controls: 0 for no effect and ±100 for the full control effect; potency is read from the fitted curve at half-maximal effect.

Chain of Estrogen receptor (Homo sapiens) (P03372 whole entry, looked up): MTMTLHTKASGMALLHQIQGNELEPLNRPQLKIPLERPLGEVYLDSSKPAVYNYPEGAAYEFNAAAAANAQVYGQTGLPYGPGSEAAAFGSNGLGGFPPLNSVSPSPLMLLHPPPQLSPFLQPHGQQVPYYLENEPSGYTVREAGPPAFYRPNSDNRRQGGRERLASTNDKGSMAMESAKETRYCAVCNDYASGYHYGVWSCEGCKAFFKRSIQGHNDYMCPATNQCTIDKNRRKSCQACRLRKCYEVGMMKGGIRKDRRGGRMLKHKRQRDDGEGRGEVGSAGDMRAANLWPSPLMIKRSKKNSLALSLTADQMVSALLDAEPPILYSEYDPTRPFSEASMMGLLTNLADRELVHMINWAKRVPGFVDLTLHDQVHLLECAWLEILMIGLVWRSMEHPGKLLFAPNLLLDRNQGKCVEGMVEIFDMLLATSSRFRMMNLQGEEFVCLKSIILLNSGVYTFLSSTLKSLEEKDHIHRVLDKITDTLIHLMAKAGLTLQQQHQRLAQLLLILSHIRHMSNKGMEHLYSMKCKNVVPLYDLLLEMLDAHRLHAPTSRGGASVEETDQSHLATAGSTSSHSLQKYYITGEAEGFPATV
Chain of Thyrotropin receptor (Homo sapiens) (P16473 whole entry, looked up): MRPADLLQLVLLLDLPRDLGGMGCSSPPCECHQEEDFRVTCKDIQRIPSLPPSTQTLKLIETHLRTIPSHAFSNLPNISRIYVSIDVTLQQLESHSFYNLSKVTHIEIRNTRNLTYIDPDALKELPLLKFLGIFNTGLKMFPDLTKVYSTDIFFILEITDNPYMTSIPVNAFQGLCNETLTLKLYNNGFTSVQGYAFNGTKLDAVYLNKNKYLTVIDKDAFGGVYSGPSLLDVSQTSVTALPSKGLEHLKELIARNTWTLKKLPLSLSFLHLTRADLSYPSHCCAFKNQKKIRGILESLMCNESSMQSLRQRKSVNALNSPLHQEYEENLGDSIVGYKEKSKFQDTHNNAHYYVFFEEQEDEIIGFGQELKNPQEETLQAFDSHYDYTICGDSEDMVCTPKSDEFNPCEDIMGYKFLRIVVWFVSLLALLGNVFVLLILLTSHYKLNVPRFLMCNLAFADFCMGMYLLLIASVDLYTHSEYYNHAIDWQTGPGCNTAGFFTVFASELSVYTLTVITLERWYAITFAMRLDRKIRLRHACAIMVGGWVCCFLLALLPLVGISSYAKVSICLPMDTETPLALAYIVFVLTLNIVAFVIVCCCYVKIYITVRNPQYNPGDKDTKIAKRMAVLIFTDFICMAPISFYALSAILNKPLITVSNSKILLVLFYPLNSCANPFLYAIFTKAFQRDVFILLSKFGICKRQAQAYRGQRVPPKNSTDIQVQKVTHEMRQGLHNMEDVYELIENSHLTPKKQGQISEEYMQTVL

Take `NC(N)=Nc1nc(CSCC/C(N)=N/S(N)(=O)=O)cs1`: the Potency entry in assay [1], in assay [2], in assay [3], in assay [4] and in assay [5] was “inactive” each time.

For the molecule `CN(C)c1ccc2nc3ccc(=[N+](C)C)cc-3sc2c1`, the Potency in assay [1] was 3.3 µM (active) and 6.86 µM (active) and 4.22 µM (active); in assay [2], 2.08 µM (active) and 27.3 µM (active) and 3.76 µM (active); in assay [5], 33 µM (active) and 27.3 µM (active) and 15 µM (active). The Potency entry in assay [4] is “inactive”.

For `NC12CC3CC(CC(C3)C1)C2`, the Potency entry in assay [1], in assay [2], in assay [3] and in assay [5] was “inactive” throughout.

Turning to `CC(C)C(=O)c1c(C(C)C)nn2ccccc12`, the Potency result in assay [1], in assay [2], in assay [3] and in assay [5] was “inactive” throughout.

With `CCCN[C@H]1CCc2nc(N)sc2C1`, the Potency result in assay [1], in assay [2], in assay [3], in assay [6], in assay [7] and in assay [5] was “inactive” throughout.

Regarding `COc1ccc(COC(C)=O)cc1`, the Potency result in assay [1], in assay [2], in assay [3], in assay [6], in assay [7] and in assay [5] was “inactive” in each case.

As to `OCCOCCN1CCN(C(c2ccccc2)c2ccc(Cl)cc2)CC1` (configuration not stated), the Potency in assay [1] was 53.8 µM (active) and inactive; in assay [2] it was 30.2 µM (active); in assay [3], 26.9 µM (active). For the same molecule, the Potency entry in assay [6], in assay [7] and in assay [5] was “inactive” each time.

With `[Cl][In]([Cl])[Cl]`, the Potency result in assay [1], in assay [3], in assay [4] and in assay [5] was “inactive” in each case.

Consider `NNCCc1ccccc1`, for which the Potency entry in assay [1], in assay [2], in assay [3], in assay [6], in assay [7] and in assay [5] was “inactive” throughout.

`O=C1CC2(CCCC2)CC(=O)N1CCCCN1CCN(c2ncccn2)CC1`: the Potency entry in assay [1], in assay [3], in assay [6], in assay [7] and in assay [5] was “inactive” throughout. In assay [2], the Potency is 4.86 µM (active).

As to `O=C(O)CP(=O)(O)O`, the Potency result in assay [1], in assay [2], in assay [3], in assay [4], in assay [7] and in assay [5] was “inactive” in each case.

Consider `Nc1ccc2cc3ccccc3cc2c1`, for which the Potency entry in assay [1], in assay [3], in assay [6], in assay [7] and in assay [5] was “inactive” throughout. Moreover, the Potency in assay [4] is 1.75 µM (active) and 13.7 µM (active).

Take `Cc1cccc2n[nH]nc12`: the Potency entry in assay [1], in assay [2], in assay [3], in assay [6], in assay [7] and in assay [5] was “inactive” each time.

As to `O=C(Nc1ccccc1SSc1ccccc1NC(=O)c1ccccc1)c1ccccc1`, the Potency entry in assay [3], in assay [4], in assay [6], in assay [7] and in assay [5] was “inactive” in each case.

Turning to `c1ccc2cc3c(ccc4ccccc43)cc2c1`, the Potency entry in assay [1], in assay [2], in assay [3], in assay [6], in assay [7] and in assay [5] was “inactive” throughout.

For the molecule `O`, the Potency result in assay [1], in assay [2], in assay [3], in assay [6], in assay [7] and in assay [5] was “inactive” each time.

As to `CC1COc2c(N3CCN(C)CC3)c(F)cc3c(=O)c(C(=O)O)cn1c23` (configuration not stated), the Potency result in assay [1], in assay [2], in assay [3], in assay [7] and in assay [5] was “inactive” in each case.

As to `NC(N)=NC(=O)Cc1c(Cl)cccc1Cl`, the Potency result in assay [1], in assay [2], in assay [3], in assay [6], in assay [7] and in assay [5] was “inactive” in each case.

Turning to `NCCCCCC(=O)O`, the Potency entry in assay [1], in assay [2], in assay [3], in assay [4], in assay [7] and in assay [5] was “inactive” each time.

In the case of `Nc1cc(S(=O)(=O)O)cc2cc(S(=O)(=O)O)cc(O)c12`, the Potency result was “inactive and 27.3 µM (active)” in assay [1]; “inactive and 4.33 µM (active)” in assay [2]; 48.3 µM (active) and 30.6 µM (active) in assay [5]. Besides, in assay [3], the Potency entry is “inactive”.

Turning to `COc1ccc(CCN(C)CCCC(C#N)(c2ccc(OC)c(OC)c2)C(C)C)cc1OC` (configuration not stated), the Potency result in assay [2] and in assay [3] was “inactive” each time. Also, the Potency in assay [7] is 43.2 µM (active); in assay [5], 30.6 µM (active).

Turning to `CN(C)c1ccc(C(=C2C=CC(=[N+](C)C)C=C2)c2ccccc2)cc1`, the Potency in assay [1] was 3.86 µM (active) and 3.35 µM (active) and 2.66 µM (active); in assay [2], 5.31 µM (active) [middle of 4 runs]; in assay [3], 7.5 µM (active) [middle of 4 runs]; in assay [7], 29.8 µM (active) and inactive.

On to `CC(C)(C)NCC(O)c1cc(O)cc(O)c1` (configuration not stated), for which the Potency result in assay [1], in assay [2], in assay [3], in assay [7] and in assay [5] was “inactive” throughout. For the same molecule, in assay [6], the Potency was 2.03 µM (active).

For the molecule `COC(=O)[C@H]1[C@H]2C[C@@H]3c4[nH]c5cc(OC)ccc5c4CCN3C[C@H]2C[C@@H](OC(=O)c2cc(OC)c(OC)c(OC)c2)[C@@H]1OC`, the Potency result in assay [1], in assay [6], in assay [7] and in assay [5] was “inactive” throughout. Further, the Potency in assay [2] is 8.62 µM (active) and 9.96 µM (active) and 11.9 µM (active).

On to `c1cc(C(c2ccc(OCC3CO3)cc2)C(c2ccc(OCC3CO3)cc2)c2ccc(OCC3CO3)cc2)ccc1OCC1CO1` (configuration not stated), for which the Potency entry in assay [1], in assay [3], in assay [4], in assay [6], in assay [7] and in assay [5] was “inactive” in each case.

`CCN(CC)c1ccc2c(C)cc(=O)oc2c1`: the Potency result in assay [1], in assay [3], in assay [4], in assay [6], in assay [7] and in assay [5] was “inactive” each time.

As for `CC1=C(C=O)C(C)(C)CC=C1`, the Potency result in assay [1], in assay [2], in assay [3], in assay [6], in assay [7] and in assay [5] was “inactive” each time.

As for `CC[C@H]1CN2CCc3cc(OC)c(OC)cc3[C@@H]2C[C@@H]1C[C@H]1NCCc2cc(OC)c(OC)cc21`, the results for the Potency in assay [1] and in assay [5] were 194 nM (active) and 38.7 µM (active), respectively. Also, the Potency entry in assay [2] and in assay [3] was “inactive” in each case.

With `O=C1OC2(c3ccc(O)cc3Oc3cc(O)ccc32)c2ccccc21`, the Potency entry in assay [2], in assay [3], in assay [4] and in assay [7] was “inactive” throughout.

Consider `CCCCCCCCCCCC[N+](C)(C)C`, for which the Potency was 13.6 µM (active) and 9.69 µM (active) and 13.7 µM (active) in assay [1]; 60.9 µM (active) in assay [2]; 68.6 µM (active) in assay [3]; 54.5 µM (active) in assay [5]. Further, the Potency result in assay [7] is “inactive”.
